The structures appear in SMILES notation. About 14,000 (4.5%) of roughly 310,000 compounds showed an effect of 50% or more. Effects have a minus sign here. Only a selection was taken, and strong results are over-represented in it overall.

The source of these data is paper PMC4336329 (PLoS ONE, 2015).
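Note: peak tail current of the secondary pulse compared with the same well before compound.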

human ether-à-go-go-related gene (hERG) potassium channel, sequence (Q12809 whole entry, looked up): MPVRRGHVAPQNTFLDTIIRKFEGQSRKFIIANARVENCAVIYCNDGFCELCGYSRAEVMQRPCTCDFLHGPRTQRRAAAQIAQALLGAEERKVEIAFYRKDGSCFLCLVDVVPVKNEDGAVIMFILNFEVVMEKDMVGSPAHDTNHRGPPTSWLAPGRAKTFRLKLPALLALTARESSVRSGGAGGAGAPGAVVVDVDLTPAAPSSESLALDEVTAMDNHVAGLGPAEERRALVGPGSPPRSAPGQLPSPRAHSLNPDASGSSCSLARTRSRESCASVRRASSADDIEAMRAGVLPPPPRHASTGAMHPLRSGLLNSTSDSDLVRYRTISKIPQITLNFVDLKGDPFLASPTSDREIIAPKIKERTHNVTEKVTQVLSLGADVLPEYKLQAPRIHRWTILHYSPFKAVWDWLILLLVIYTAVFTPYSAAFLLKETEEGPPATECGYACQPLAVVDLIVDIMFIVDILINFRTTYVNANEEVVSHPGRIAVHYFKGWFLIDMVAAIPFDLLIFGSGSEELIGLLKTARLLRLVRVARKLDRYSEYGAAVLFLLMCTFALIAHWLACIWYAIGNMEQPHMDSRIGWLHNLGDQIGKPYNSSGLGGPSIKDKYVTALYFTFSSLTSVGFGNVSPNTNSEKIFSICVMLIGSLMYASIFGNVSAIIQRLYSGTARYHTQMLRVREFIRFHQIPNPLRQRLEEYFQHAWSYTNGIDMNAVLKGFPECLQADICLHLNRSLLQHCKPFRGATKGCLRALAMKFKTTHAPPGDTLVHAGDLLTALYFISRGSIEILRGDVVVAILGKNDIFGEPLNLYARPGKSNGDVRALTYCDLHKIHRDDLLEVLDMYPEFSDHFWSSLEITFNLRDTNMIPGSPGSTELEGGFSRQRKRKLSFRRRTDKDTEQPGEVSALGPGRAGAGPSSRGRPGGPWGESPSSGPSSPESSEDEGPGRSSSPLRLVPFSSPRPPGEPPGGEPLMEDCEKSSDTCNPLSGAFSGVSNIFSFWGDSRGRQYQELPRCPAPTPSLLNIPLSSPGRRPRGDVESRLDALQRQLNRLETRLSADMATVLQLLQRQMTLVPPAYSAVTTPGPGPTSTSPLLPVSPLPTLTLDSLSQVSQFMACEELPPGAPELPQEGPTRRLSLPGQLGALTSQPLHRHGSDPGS

This assay concerns the target human ether-à-go-go-related gene (hERG) potassium channel (human, UniProt Q12809). Kind of assay: primary screen, population patch clamp on CHO cells stably expressing hERG; higher = less effect of the substance.
Take `Cc1ccc(/C=C/C(=O)NCC2COc3ccccc3O2)o1` (stereo not shown): the “hERG current change (%, negative = inhibition) at 10uM” value came to -18.2%.

Take `Cc1cc(N)n(-c2ccc(C(=O)O)cc2)n1.Cl`: the “hERG current change (%, negative = inhibition) at 10uM” value is given as 13.6%. For `Cc1cc(C)nc(/N=C(\N)Nc2ccc(CC(=O)OC(C)C)cc2)n1` the value was -67.6%. In the case of `CCS(=O)(=O)N1CCC(C(=O)N2CCOCC2)CC1` it was 12%; in that of `COC(=O)c1ccc2c(c1)NC1=C(C(=O)CC(C)(C)C1)C(c1ccncc1)N2` (stereo not shown), -4.48%. In the case of `O=C(NCc1ccco1)c1ccc(Br)c(S(=O)(=O)N2CCCCC2)c1` it was -53%; in that of `CCn1cc(C(=O)OCC(=O)N2C(C)CCCC2C)c(=O)c2ccc(C)nc21` (stereo not shown), 11%; in that of `CCN(CC)c1ccc(/C=C2\NC(=O)NC2=O)cc1`, 19.5%.

For the compound `Cc1cccn2c(=O)nc(SCC(=O)N3CC(C)OC(C)C3)nc12` (stereo not shown), the “hERG current change (%, negative = inhibition) at 10uM” value is 1.96%. For `CCOC(=O)Cn1c(=O)oc2cc(S(=O)(=O)Nc3cc(OCC)ccc3OCC)ccc21` the value was -42.3%; for `Cc1cccc(NS(=O)(=O)c2ccc3[nH]c(=O)[nH]c3c2)c1C`, 13.7%. For `C/C(=N\OCc1ccccc1C#N)c1cc2ccccc2o1`, the “hERG current change (%, negative = inhibition) at 10uM” value turned out to be 0.146%. Take `O=C(CCCC1=NS(=O)(=O)c2ccccc2N1)N1CCN(c2ccc([N+](=O)[O-])cc2)CC1`: the “hERG current change (%, negative = inhibition) at 10uM” value is -1.34%. As for `Cc1cc(N2C(=O)C(O)=C(C(=O)c3ccco3)C2c2ccc(Cl)cc2)no1` (stereo not shown), the “hERG current change (%, negative = inhibition) at 10uM” value is given as -6.77%.

`Br.CCCCCCCC1CC(CSC(=N)N)OC1=O` (stereo not shown): the “hERG current change (%, negative = inhibition) at 10uM” value is listed as -44.2%. For `CC(CC(=O)NC1CCCCC1)S(=O)(=O)c1ccc2c(c1)CCN2C(=O)C1CC1` (stereo not shown) the value was 28.2%; for `Cc1ccc(CN2CCN(C(=O)c3ccco3)CC2)cc1`, -13.5%. In the case of `CCOc1ccc(S(=O)(=O)Nc2cccc(C(=O)NCC(c3ccccc3)N(C)C)c2)cc1` (stereo not shown) it was -12%; in that of `COc1ccc(S(=O)(=O)N2CCN(Cc3cc(OC)c(OC)cc3OC)CC2)cc1.O=C(O)C(=O)O`, -11.5%. In the case of `CCn1c(COc2ccc(=O)n(-c3ccccc3)n2)nnc1SCc1cccc(OC)c1` it was -39.1%. For `CC(=O)c1ccc(N2CCN(CC(=O)Nc3ccccc3C(=O)NC3CC3)CC2)c(F)c1`, the “hERG current change (%, negative = inhibition) at 10uM” value is reported as -27.9%. For `O=C1C=C(c2cccc(CO)c2)C[C@@H](c2ccc(F)cc2)C1` the value was -45.3%; for `C[C@]12CCC(=O)C=C1CC[C@@H]1[C@@H]2CC[C@@]2(C)[C@H]1CC[C@]2(O)C(=O)CO`, 9.17%.

`O=C(NCCc1c[nH]c2ccccc12)/C(=C/c1cccnc1)NC(=O)c1ccccc1`: the “hERG current change (%, negative = inhibition) at 10uM” value is reported as -14.3%.

Consider `COc1cc2c(cc1OC)CN(Cc1cc(=O)oc3cc(C)c(C)cc13)CC2`, for which the “hERG current change (%, negative = inhibition) at 10uM” value is reported as -37.6%. Take `O=C(Nc1ncnc2sc3c(c12)CCCC3)c1ccncc1`: the “hERG current change (%, negative = inhibition) at 10uM” value is -14.2%.

On to `COc1cc(/C=N/Nc2nc3ccccc3[nH]2)cc(OC)c1O`, for which the “hERG current change (%, negative = inhibition) at 10uM” value is -55.9%. For `COc1ccc(S(=O)(=O)N2CCCC2CNC(=O)C(=O)NCc2ccc(C)cc2)cc1` (stereo not shown) the value was -29.6%. For `CCCCCCNC(=O)c1c(O)c2ccccc2[nH]c1=O` the value was 19.9%. In the case of `CCN(CC)CCCNC(=O)CN1N=C(c2ccc(OC)cc2)CCC1=O`, the “hERG current change (%, negative = inhibition) at 10uM” value was 14.5%.

As to `c1ccc(N2N=C(c3cccs3)CC2c2ccco2)cc1` (stereo not shown), the “hERG current change (%, negative = inhibition) at 10uM” value amounted to 2.24%. On to `COc1ccc(/C=C2\C(=O)NCC(=O)N2Cc2ccccc2)cc1`, for which the “hERG current change (%, negative = inhibition) at 10uM” value is given as 4.69%. `Clc1ccc(N=C2SCC3CCCCN23)cc1` (stereo not shown): the “hERG current change (%, negative = inhibition) at 10uM” value is -18.3%. As to `CC1(C)CC(NC(=O)COc2ccc3ccccc3c2)CC(C)(C)N1`, the “hERG current change (%, negative = inhibition) at 10uM” value is on record as -12.6%. For `CCOCCCNC(=O)c1cc(C)nn1-c1ccccc1` the value was 11%; for `CC1CCN(CC#CCOc2ccc(Cl)cc2)CC1.O=C(O)C(=O)O`, -5.81%. In the case of `CC(=O)Nc1ccccc1C(=O)N1CCN(Cc2ccccc2)CC1` it was 5.02%; in that of `C=CCN1C(=O)NC(=O)/C(=C/c2ccoc2)C1=O`, 20.5%. As to `O=C(CN1CCN(Cc2ccccc2)CC1)Nc1ccc(Cl)cc1`, the “hERG current change (%, negative = inhibition) at 10uM” value is recorded as -68.4%. Consider `Cc1cccc(OCC(=O)N2CCN(C(=O)c3ccc([N+](=O)[O-])cc3)CC2)c1`, for which the “hERG current change (%, negative = inhibition) at 10uM” value is -68.8%.

For the compound `COc1ccc(N2CCN(C(CNC(=O)C(C)(C)C)c3cccnc3)CC2)cc1` (stereo not shown), the “hERG current change (%, negative = inhibition) at 10uM” value was -36.7%. Turning to `Cc1cc(C)n2nc(SCC(=O)Nc3ccccc3C)nc2n1`, the “hERG current change (%, negative = inhibition) at 10uM” value was found to be 1.88%. In the case of `CC[n+]1ccc(/C=C/c2c[nH]c3ccccc23)cc1.[Cl-]` it was -6.54%. Take `COCCN(C(=O)COC(=O)CCc1ccc(OC)cc1)c1c(N)n(Cc2ccccc2)c(=O)[nH]c1=O`: the “hERG current change (%, negative = inhibition) at 10uM” value is on record as 27.6%. For `O=C(O)c1cc(NC(=O)c2cccc(F)c2)cc(NC(=O)c2cccc(F)c2)c1` the value was 15.4%. In the case of `COc1ccc(CN2CCN(c3ccccn3)CC2)c(OC)c1C.O=C(O)C(=O)O`, the “hERG current change (%, negative = inhibition) at 10uM” value is given as -37.1%. In the case of `C/C(Cn1nnc2ccccc21)=N\OC(=O)c1ccccc1C` it was -63.9%; in that of `CCOC(=O)c1cc(-c2ccccc2)nn1CC1CC(c2cccc([N+](=O)[O-])c2)=NO1` (stereo not shown), -24.2%. For `O=C(c1sc2ccccc2c1Cl)N1CCN(CCc2ccccn2)CC1`, the “hERG current change (%, negative = inhibition) at 10uM” value was -60.5%. In the case of `CCC(C)NC(=O)CSC1=Nc2ccccc2C2=NC(CCC(=O)NCc3ccco3)C(=O)N12` (stereo not shown) it was -1.01%; in that of `CCn1c(SCc2nc3ccccc3s2)nnc1-c1ccccc1`, -11%; in that of `CCn1c(COc2ccc(=O)n(-c3ccccc3)n2)nnc1SCc1ccccc1`, -48.2%. `Cc1occc1C(=O)Nc1ccc(Br)cc1F`: the “hERG current change (%, negative = inhibition) at 10uM” value was 2.03%. On to `CCOC(=O)C1=NNC(C(=O)c2ccc(OC)cc2)C1c1ccccc1` (stereo not shown), for which the “hERG current change (%, negative = inhibition) at 10uM” value is recorded as -9.43%. Consider `CCN(CC)CCN(C(=O)c1ccc([N+](=O)[O-])cc1)c1nc2ccc(OC)cc2s1.Cl`, for which the “hERG current change (%, negative = inhibition) at 10uM” value is -49.7%. For `O=C(NCCN1CCc2ccccc2C1)C1CCN(S(=O)(=O)N2CCCCC2)CC1` the value was -53.8%; for `CCCCC(=O)NC(c1ccccc1Cl)c1ccc2cccnc2c1O` (stereo not shown), 15.2%. For the compound `O=C1N/C(=C/c2ccc(N3CCOCC3)cc2)C(=O)N1Cc1ccc(F)cc1`, the “hERG current change (%, negative = inhibition) at 10uM” value is 22.1%. For `Cn1c(SCC(N)=O)nnc1-c1ccc(S(=O)(=O)N2CCCC2)cc1` the value was 4.87%.

`Cc1nn(C(C)C(=O)NCCCN2CCCCC2C)c(=O)c2c1sc1ccccc12` (stereo not shown): the “hERG current change (%, negative = inhibition) at 10uM” value is given as -5.22%.

Take `COc1ccc(OC)c(-c2cc(C(=O)N/N=C(\C)c3cccnc3)c3ccccc3n2)c1`: the “hERG current change (%, negative = inhibition) at 10uM” value is -65.5%. For `COc1ccc(CCC(=O)N(c2nnc(-c3cccnc3)s2)C(C)C)cc1.Cl` the value was -49.6%; for `Cc1ccc(S(=O)(=O)NC(C(=O)Oc2cc3oc(=O)cc(C)c3cc2Cl)C(C)C)cc1` (stereo not shown), -34.3%; for `COc1ccccc1C(=O)NC(C)c1ccc(-n2ccnc2)cc1` (stereo not shown), -52.6%. For `COc1ccc(Nc2nc(C)c3ccccc3n2)cc1` the value was -17.4%. In the case of `COc1ccc(OCC(=O)N2CCC(n3nccc3NC(=O)C3CC3)CC2)cc1` it was 1.44%.

As to `COc1ccc(S(=O)(=O)N2CCN(c3nc(C)cc(C)n3)CC2)cc1`, the “hERG current change (%, negative = inhibition) at 10uM” value is 2.96%. As for `O=C(c1ccc(S(=O)(=O)N2CCCC2)cc1)N1CCN(Cc2ccc3c(c2)OCO3)CC1`, the “hERG current change (%, negative = inhibition) at 10uM” value turned out to be -28%. For `Cc1ccccc1C(=O)NC(=S)Nc1ccccc1C(=O)O` the value was 15.5%. In the case of `O=C(CN1CCN(c2ccc(Cl)cc2)CC1)c1ccccc1` it was -6.33%; in that of `CC(C)c1ccc(/C=N/NC(=O)c2nnn(-c3nonc3N)c2CN2CCOCC2)cc1`, -56.6%; in that of `CCOc1ccc(CN(CCO)CCO)cc1[N+](=O)[O-].Cl`, -62.9%. With `CC(C)CN(C)Cc1c(C(=O)N2CCc3ccccc3C2)nc2ccc(Cl)cn12`, the “hERG current change (%, negative = inhibition) at 10uM” value is listed as -53.2%. Consider `COc1ccccc1N1CCN(C2CCC(C)CC2)CC1` (stereo not shown), for which the “hERG current change (%, negative = inhibition) at 10uM” value is recorded as 4.87%. For `COc1cc(/C=N/Nc2ccc([N+](=O)[O-])cc2S(=O)(=O)N2CCOCC2)cc(OC)c1OC` the value was -3.33%; for `COc1cccc(C2CNC3(CCCC(C)C3)c3[nH]c4ccccc4c32)c1OC.Cl` (stereo not shown), -23.6%. On to `CCCOc1ccc(CSC(=N)N)cc1C(=O)OC.Cl`, for which the “hERG current change (%, negative = inhibition) at 10uM” value is listed as -0.181%.

Regarding `O=C(NCc1cccnc1)Nc1ccc2c(c1)OCO2`, the “hERG current change (%, negative = inhibition) at 10uM” value is on record as -7.04%. Take `Cc1ccc(C(=O)Nc2ccc(NC(=O)c3ccco3)c(C)c2)cc1`: the “hERG current change (%, negative = inhibition) at 10uM” value worked out at 14.7%. For `O=C(NCCCN1CCOCC1)c1cc(Cl)ccc1OCc1ccccc1`, the “hERG current change (%, negative = inhibition) at 10uM” value is reported as -55.7%.

As to `CCOc1ccc2[nH]c3c(N4CCN(C(=O)c5ccco5)CC4)ncnc3c2c1`, the “hERG current change (%, negative = inhibition) at 10uM” value was -58.4%. In the case of `CCCCc1cc(=O)oc2cc(C)cc(OCC(=O)Nc3cccnc3)c12` it was 26.7%; in that of `O=C1C=C(NCc2ccco2)CC(c2ccc(Cl)cc2)C1` (stereo not shown), -61.5%; in that of `CCOc1ccc(S(=O)(=O)NCCC(=O)NCc2cccnc2)cc1`, 4.31%.

For the compound `FC(F)(F)c1cccc(Cn2c3[n+](c4ccc(C(F)(F)F)cc42)CCCCC3)c1.[Cl-]`, the “hERG current change (%, negative = inhibition) at 10uM” value is -17.6%. For the compound `COc1ccc(C)cc1NC(=O)CCN1CCN(c2ccccc2)CC1`, the “hERG current change (%, negative = inhibition) at 10uM” value was -10.3%. On to `Cc1cc(-c2ccco2)n2c(nc3ccccc32)c1C#N`, for which the “hERG current change (%, negative = inhibition) at 10uM” value came out at -25.9%.

Consider `O=c1[nH]cccc1-c1nc2ccccc2n1Cc1ccc(F)cc1`, for which the “hERG current change (%, negative = inhibition) at 10uM” value amounted to -22.5%. In the case of `Cc1cc(C(C)(C)C)ccc1OCC(=O)N/N=C\c1c(C)n(C)n(-c2ccccc2)c1=O`, the “hERG current change (%, negative = inhibition) at 10uM” value was -66.3%. On to `O=C(C1CCC(Cn2c(=O)[nH]c3ccccc3c2=O)CC1)N1CCN(c2ccccc2)CC1` (stereo not shown), for which the “hERG current change (%, negative = inhibition) at 10uM” value is 6.47%. As for `CCCCCn1c(SCCN2CCOCC2)nc2c1c(=O)[nH]c(=O)n2C`, the “hERG current change (%, negative = inhibition) at 10uM” value is listed as -66.5%.
